# From the supplement of paper PMC10338343
# ± gives the standard deviation.
# Tested on: EfPiwi piRISC loaded with L1MC piRNA (26 nt)
# Experiment: pre-steady-state target cleavage rate (min^-1); auxiliary factor: 500 nM Ephydatia muelleri Gtsf1; guide: L1MC piRNA 5'p-UAACUAAAUACUAUGCAAGCUGUAGG; MIWI and MILI are mouse PIWI proteins and EfPiwi is from a freshwater sponge; tags in brackets are library labels; higher = faster piRNA-guided slicing of the target
# Method in brief: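 Cleave-'n-Seq: a transcribed, DNA-blocked target RNA library (0.1 nM) was mixed with 1 nM active affinity-purified piRISC carrying one synthetic guide, with or without 500 nM GTSF1 partner protein, in HEPES–potassium acetate buffer at 33 °C for 0–8 or 0–960 min. Uncleaved targets were sequenced and normalised to depth and to weakly complementary targets. Three trials were pooled, and k3 was capped at 0.0001 min^-1. The pre-steady-state cleavage rate came from a burst-and-steady-state fit.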
row,Sequence,pre-steady-state target cleavage rate
1,UCCUGGUACAGCUUGCUUAGUAUUUAGUAA,0.00376 ± 0.0023
2,UCCUCCUACAGCUUGGAUAGUAUAUAGUUA,0.00941 ± 0.0032
3,UCCUGGAACAGCUUGCAAAGUAUUAAGUUA,0.00406 ± 0.003
4,UCCUGGAACAGCUUGCAUAGUAUGUUAGUUA,0.00812 ± 0.0028
5,UCCUCCUACAGCUUGCAUAGUAUAUUGUUA,0.00489 ± 0.003
6,UCCUGGUACAGCUUUCAUAGUAUUUAGUUA,0.00404 ± 0.0023
7,UCCUGGAUGUGCUUGCAUAGUAUUUAGUUU [g2:g20:cont:t1U],0.052 ± 0.017
8,UCCUGGUACAGCUUGCAUAGUUUUUAGUAA,0.00728 ± 0.0027
9,UCCUCCAUACAGCUUGCAUAGUAUUUAGUUA,0.00733 ± 0.0027
10,UCCUCCAUCAGCUUGCAUAGUAUUUAGUAA,0.00678 ± 0.003
11,UCCUGGUACAGCAUGCAUAGUAUUUAGUAA,0.00753 ± 0.0032
12,UCCUGCUACAGCUUGCACAGUAUUUAGUUA,0.0133 ± 0.0041
13,UCCUGGUACAGGUUGCAAAGUAUUUAGUUA,0.00511 ± 0.0028
14,UCCUGGAUCUGCUUGCAUAGUAUUUAGUAA,0.1 ± 0.038
15,UCCUGGAUGUCGAUGCAUAGUACUUAGUUA,0.00454 ± 0.0029
16,UCCUGGAUGUCCUCGCAUAGUAUUUAGUUA,0.00388 ± 0.0033
